This is one part of a sample in which hits are shown more often than they occur.
TDP1 inh: blocks human tyrosyl-DNA phosphodiesterase 1; AID 485290; actives 0.28% (n = 350,000); recombinant TDP1, AlphaScreen DNA substrate cleavage; Potency, µM (top dose mostly 130 µM), without a hit: at the top dose activity change, negative = inhibition, actives largely listed as inhibitors; Q9NUW8; also: nearly all actives have a fitted effect of over 40% in size
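Signal: AlphaScreen proximity between streptavidin donor and anti-FITC acceptor beads on intact substrate. Reaction: Tdp1 1 nM, substrate 15 nM final, 5 min RT after 15 min compound preincubation.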
BLM inh: Bloom syndrome helicase (human) inhibition | P54132 | recombinant BLM DNA unwinding, fluorescence dequenching | Potency, µM (series often up to 56.1 µM), for the others: at the highest dose activity change, negative = inhibition, actives largely listed as inhibitors | actives 0.2% (n = 350,000) | AID 2528;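 also: plate controls were vehicle for no effect and no enzyme for full effect; nearly all actives have a fitted effect of over 35% in size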
L3MBTL1 block: L3MBTL1 (human) inhibition; AID 485360; AlphaScreen L3MBTL1–H3K9me1 peptide binding; actives 0.66% (n = 230,000); Potency, µM (titrated, usually from 57.1 µM), inactives show at the highest dose activity, negative = inhibition, hits mostly inhibitors; Q9Y468; also: nearly all actives have a fitted effect of over 60% in size
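L3MBTL1 (50 nM) pre-complexed 30 min with biotinylated H3(1-15)K9me1 peptide (75 nM), then compounds added for 30 min at room temperature; AlphaScreen streptavidin donor/nickel chelate acceptor beads (10 ug/mL final) read after 30 min dark incubation.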
APE1 inh: blocks human APE1 abasic DNA cleavage. actives 0.35% (n = 350,000). recombinant APE1, TAMRA/BHQ-2 abasic DNA cleavage fluorescence. AID 2517. Potency, µM (highest dose often 65.8 µM), for inactives: at the highest dose activity change, negative = inhibition, hits mostly inhibitors;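 also: plate controls were vehicle for no effect and reference inhibitor for full effect; nearly all actives have a fitted effect of over 55% in size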
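Activity was derived from the fluorescence gain between first and third kinetic reads (60 s intervals, ex 525/em 598 nm) after 50 nM THF-abasic TAMRA/BHQ-2 duplex was added to 0.75 nM APE1 preincubated 15 min with compound.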
JMJD2E inh: blocks human JMJD2E demethylase activity | Potency, µM (series often up to 57.1 µM), without a hit: at the highest dose activity change, negative = inhibition, usual class: inhibitors | JMJD2E catalytic domain, FDH-coupled NADH fluorescence (FDH is formaldehyde dehydrogenase) | actives 1.6% (n = 230,000) | B2RXH2; active = well fitted inhibition curve with a large enough effect, not every such curve was filed as active; inconclusive = small, poorly fitted or top-dose-only effect, or another doubt; inactive = no such curve, though single readings can be large or run the other way;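 also: 0% = wells with enzyme and -100% = buffer wells without enzyme; nearly all actives have a fitted effect of over 50% in size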
RECQ1 inh-1: blocks DNA unwinding by human RECQ1. RECQ1 DNA unwinding, red fluorescence kinetic read. Potency, µM (series often up to 57.3 µM), without a hit: top-dose activity, negative = inhibition, most hits filed as inhibitors. actives 0.54% (n = 240,000). AID 2549;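 also: plate controls were vehicle for no effect and no enzyme for full effect; nearly all actives have a fitted effect of over 30% in size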
Target sequence (P46063 whole entry, looked up): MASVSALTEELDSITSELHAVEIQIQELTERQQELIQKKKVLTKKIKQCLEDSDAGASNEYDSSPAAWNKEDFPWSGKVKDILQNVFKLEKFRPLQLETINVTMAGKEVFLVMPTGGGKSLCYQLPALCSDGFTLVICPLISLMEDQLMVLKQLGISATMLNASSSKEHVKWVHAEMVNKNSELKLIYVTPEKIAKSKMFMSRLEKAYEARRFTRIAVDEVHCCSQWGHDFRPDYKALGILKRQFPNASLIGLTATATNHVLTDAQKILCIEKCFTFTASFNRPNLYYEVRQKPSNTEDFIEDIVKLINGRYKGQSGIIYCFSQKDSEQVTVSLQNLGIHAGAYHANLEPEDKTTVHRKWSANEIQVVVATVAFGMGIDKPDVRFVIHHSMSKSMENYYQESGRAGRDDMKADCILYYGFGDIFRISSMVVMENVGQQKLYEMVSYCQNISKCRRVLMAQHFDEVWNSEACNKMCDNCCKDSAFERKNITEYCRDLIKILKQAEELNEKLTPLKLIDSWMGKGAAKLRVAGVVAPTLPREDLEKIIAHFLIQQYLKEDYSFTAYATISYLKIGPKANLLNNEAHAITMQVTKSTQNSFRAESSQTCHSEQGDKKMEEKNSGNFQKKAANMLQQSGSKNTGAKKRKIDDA
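RECQ1T1 50 nM; forked duplex (20 bp + 30-nt ss tails) 200 nM, ATP 2 mM final; pH 8.0, 2 mM MgCl2, 2.5 ug/ml poly(dI-dC); 15 min compound preincubation; discontinuous kinetic read over 2 h at RT.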
RECQ1 conf: confirmation of human RECQ1 helicase inhibitors | Potency, µM (top dose mostly 229 µM), for the others: at the top dose activity change, negative = inhibition, hits mostly inhibitors | RECQ1 helicase DNA unwinding, fluorescence | actives 28% (n = 610) | shares compounds with RECQ1 inh-1; also: nearly all actives have a fitted effect of over 45% in size
ADP FP counter: displaces ADP in a fluorescence polarization counter-screen for RECQ1 hits. shares compounds with RECQ1 inh-1. ADP fluorescence polarization displacement counterscreen. Potency, µM (top dose mostly 228 µM), for inactives: at the highest dose activity change, negative = inhibition, actives largely listed as inhibitors. actives 27% (n = 530). AID 2711; also: nearly all actives have a fitted effect of over 45% in size
RECQ1 inh-2: confirmation of human RECQ1 helicase inhibitors. AID 504841. actives 15% (n = 1,100). shares compounds with RECQ1 inh-1. Potency, µM (series often up to 119 µM), inactives show at the top dose activity, negative = inhibition, most hits filed as inhibitors. recombinant RECQ1 DNA unwinding, red fluorescence; also: nearly all actives have a fitted effect of over 50% in size
Starred values were filed as active, the others as inactive; i = inactive; u = inconclusive; x = no result given; [ ] = remark or other dose. Unless noted, calls follow the shape of the dose curve; as a rule, active = well fitted curve in the direction sought with a large enough effect; inconclusive = small, poorly fitted or top-dose-only effect, or another doubt; inactive = no such curve, though single readings can be large; an effect the other way counts as inactive or inconclusive. Unless noted, % is scaled to controls: 0 for no effect and ±100 for the full control effect; potency is read from the fitted curve at half-maximal effect.

SMILES	TDP1 inh	BLM inh	L3MBTL1 block	APE1 inh	JMJD2E inh	RECQ1 inh-1	RECQ1 inh-2	others
O=C(O)c1ccccc1-c1oc2cc(O)ccc2c(=O)c1Oc1ccccc1	-4%	-1%	x	-2%	u	0%	x
O=C(O)c1ccc(N2C(=O)/C(=C/c3ccc(-c4ccc([N+](=O)[O-])cc4)o3)C=C2c2ccccc2)cc1	1%	-20%	-26%	u	5%	18µM*	x	RECQ1 conf=22µM*
CC(C)(C)c1nnc(N/N=C/c2ccccc2)n(N)c1=O	5%	0%	0%	2%	-5%	-8%	x
O=C(Cc1ccc(-c2ccccc2)cc1)NCCS(=O)(=O)N1CCN(c2ccccc2F)CC1	-4%	-6%	x	x	x	x	x
CC(=O)N(c1ccc2oc(=O)sc2c1)S(=O)(=O)c1ccccc1	10%	-3%	0%	-1%	-3%	i	x
Cc1ccc(NC(=O)CSc2nnc(-c3cccc([S+](=O)([O-])N4CCCC4)c3)n2-c2c(C)cccc2C)cc1	x	x	x	-9%	x	x	x
O=C1C(Nc2ccccc2)=C(N2CCCCC2)C(=O)c2ccccc21	1%	-6%	-18%	-2%	-7%	-4%	x
COc1ccc(Cl)cc1C(=O)Nc1cccc(-c2ccc3nncn3n2)c1	x	-12%	x	u	14µM*	u	u
O=C(CNC(=O)C12CC3CC(CC(C3)C1)C2)N/N=C\c1ccco1	2%	-2%	x	12%	x	x	x
CCCn1c(CCC(=O)O)nc2cc(S(=O)(=O)N3CCCC3)ccc21	x	-6%	x	-3%	-2%	-5%	x	RECQ1 conf=112µM*;ADP FP counter=u
Nc1ccc(C(=O)OCC(=O)N2CCc3ccccc3C2)cc1[N+](=O)[O-]	2%	-14%	-5%	2%	2%	13%	x
C=CCc1cccc(/C=N/NC(=O)CN2CCN(Cc3ccccc3)CC2)c1O	15%	-24%	x	19%	x	22µM*	x	RECQ1 conf=u;ADP FP counter=11µM*
Cc1nnc2ccc(-c3ccc(NC(=O)Cc4cccs4)cc3)nn12	x	-12%	x	u	u	32µM*	-29%
COc1cccc(Nc2nc(N)c([N+](=O)[O-])c(NCc3ccccc3)n2)c1	7%	u	u	-3%	-1%	u	50µM*
CCCCCn1c(C)c2c(OCC)cccc(=O)c2c1C	9%	-12%	x	-8%	u	32µM*	-11%
CN[C@@H]1[C@@H](O[C@H]2O[C@H](CO)[C@@H](N)[C@H](O)[C@H]2O)O[C@H]2C[C@@H](N)[C@@H](O[C@H]3[C@H](O)[C@@H](O)[C@H](N)C[C@@H]3N)O[C@@H]2[C@@H]1O	x	x	x	2%[21 µM]	x	x	x
O=C(COc1ccc(Br)cc1)Nc1ccc(C(=O)Nc2ccccc2C(=O)O)cc1	x	-16%	x	u	x	x	x
CCC(C)NC(=O)Cc1c(C)c2cc3c(cc2oc1=O)OC(C)(C)CC3 (stereo not given)	x	-4%	x	6%	x	x	x
O=C(N/N=C/c1ccc([N+](=O)[O-])cc1)c1ccc2nc[nH]c2c1	2%	-1%	16%	-5%	-5%	i	x
C=Cc1ccc(Cn2c(=O)n(-c3cccc(Cl)c3)c(=O)c3c4c(sc32)CN(C(C)=O)CC4)cc1	7%	-18%	x	x	x	x	x
Cc1ccc2c(nc3s/c(=C\c4ccc(-c5ccccc5C(=O)O)o4)c(=O)n32)c1C	x	-7%	x	u	x	x	x
CCc1nn(CC(=O)NCCOC)c(=O)c2cc3cc(F)ccc3n12	5%	0%	x	x	x	x	x
COc1ccc(S(=O)(=O)NCCCCCC(=O)O)cc1C(=O)O	1%	-4%	-9%	9%	-1%	-9%	x	RECQ1 conf=10%;ADP FP counter=-7%
COC(CC(=O)NNC(=S)Nc1ccc(Cl)cc1)OC	3%	1%	u	0%	-5%	-2%	x
CCOc1cc(/C=C(/NC(C)=O)C(=O)O)cc(Cl)c1OCc1cccc(Br)c1	3%	-2%	1%	20%	0%	-3%	x	RECQ1 conf=u;ADP FP counter=-9%
SMILES	TDP1 inh	BLM inh	L3MBTL1 block	APE1 inh	JMJD2E inh	RECQ1 inh-1	RECQ1 inh-2	others
COc1ccccc1CCNC(=O)CSc1ccc(-c2ccco2)nn1	x	-11%	x	u	u	u	-11%
Cc1cc(C)n2c(SCC(=O)Nc3c(C)n(C)n(-c4ccccc4)c3=O)nnc2n1	-5%	-2%	x	-2%	-10%	-6%	x	RECQ1 conf=18%;ADP FP counter=7%
COc1ccc(Cl)cc1NC(=O)CN(C)CC(=O)Nc1ccc(C)cc1Br	0%	-8%	x	-12%	9%	35µM*	-19%
O=C(/C=C/C#Cc1cccc(NS(=O)(=O)c2ccccc2)c1)NO	19%	6%	x	-2%	x	-13%	x
Clc1ccc(C2=NCCN2)cc1	-8%	2%	-8%	3%	-7%	u	2%
Cc1cc(=O)c2c(O)c3c(O)cc(O)c4c5c(O)cc(O)c6c(O)c7c(=O)cc(C)c8c1c2c(c34)c(c65)c78	21%	20µM*	x	3.2µM*	x	0.56µM*	x	RECQ1 conf=u;ADP FP counter=0.14µM*
Cc1ccc(C)c(Cn2c(=O)n(Cc3ccc4c(c3)OCO4)c(=O)c3oc4ccccc4c32)c1	5%	0%	x	x	x	x	x
COc1ccc2c(C(=O)CN3CCSCC3)c[nH]c2c1	4%	2%	-5%	5%	u	-1%	x
Cc1ccc(CNCc2ccc3c(c2)n(C)c(=O)n3C)cc1	2%	6%	x	x	x	x	x
Cc1csc(NC(=O)c2cccn2C)n1	2%	-6%	-6%	-3%	1%	-10%	x
CCn1cc(C(=O)OCC(=O)Nc2c(C)n(C)n(-c3ccccc3)c2=O)c(=O)c2ccc(C)nc21	0%	-1%	0%	0%	2%	i	x	RECQ1 conf=11%;ADP FP counter=u
O=C(COC(=O)CCC(NC(=O)OCc1ccccc1)C(=O)OCC(=O)Nc1ccccc1)Nc1ccccc1 (stereo not given)	3%	-6%	1%	8%	-2%	u	-20%
CN(C)c1ccc(C2C3=C(CCCC3=O)OC3=C2C(=O)CCC3)cc1	7%	-14%	-11%	7%	-15%	u	1%
O=C(COc1ccc2ccccc2c1)Nc1cccc(C(=O)Nc2ccccc2C(=O)O)c1	6%	-3%	-9%	u	1%	u	u
